High-throughput results as filed in PubChem.
ERAP1 HTS inh: inhibitors of human ERAP1 aminopeptidase; recombinant ERAP1, Leu-AMC fluorescence, 60 min; hit rate 0.15% among 340,000; AID 652197; Q9NZ08; inhibition, % at 10.7 µM;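 active = mean replicate inhibition of at least 30%, or all replicates individually reaching that 30% level; inactive = mean below 30% and not every replicate reaching it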
Target sequence (Q9NZ08 whole entry, looked up): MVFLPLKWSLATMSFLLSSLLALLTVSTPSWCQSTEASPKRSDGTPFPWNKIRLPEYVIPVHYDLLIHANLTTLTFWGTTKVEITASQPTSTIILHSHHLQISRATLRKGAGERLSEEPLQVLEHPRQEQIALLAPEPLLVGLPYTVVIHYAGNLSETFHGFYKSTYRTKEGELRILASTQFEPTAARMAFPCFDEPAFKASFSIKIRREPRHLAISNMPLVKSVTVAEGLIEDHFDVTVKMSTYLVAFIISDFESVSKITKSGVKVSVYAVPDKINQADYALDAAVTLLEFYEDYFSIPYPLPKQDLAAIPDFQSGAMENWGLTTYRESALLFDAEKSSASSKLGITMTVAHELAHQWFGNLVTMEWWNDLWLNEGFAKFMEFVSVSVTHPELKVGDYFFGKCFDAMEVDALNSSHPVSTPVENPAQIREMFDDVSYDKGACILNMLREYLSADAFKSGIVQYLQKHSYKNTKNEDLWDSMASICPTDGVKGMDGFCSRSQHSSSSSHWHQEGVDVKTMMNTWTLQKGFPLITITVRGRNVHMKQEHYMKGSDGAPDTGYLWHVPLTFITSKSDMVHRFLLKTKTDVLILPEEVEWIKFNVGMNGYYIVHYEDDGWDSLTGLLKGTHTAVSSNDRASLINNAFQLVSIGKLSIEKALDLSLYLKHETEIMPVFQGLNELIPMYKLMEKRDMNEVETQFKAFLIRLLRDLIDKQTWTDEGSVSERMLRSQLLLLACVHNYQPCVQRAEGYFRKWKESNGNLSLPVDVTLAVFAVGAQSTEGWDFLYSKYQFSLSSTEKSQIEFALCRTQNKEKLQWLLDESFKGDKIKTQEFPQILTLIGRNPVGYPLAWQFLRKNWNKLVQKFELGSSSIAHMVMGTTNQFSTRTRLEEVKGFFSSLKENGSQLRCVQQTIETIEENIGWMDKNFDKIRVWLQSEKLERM
GSIS activator: primary screen for activators of insulin secretion dependent on glucose, INS-1E cells, GLuc reporter luminescence; INS-1E GLuc reporter insulin secretion, 2-3 h; activation, % at 16.6 µM; hit rate 0.61% among 370,000;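 active = lowest replicate activation of at least 40%, so every replicate reaches that level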
CaV13 ICDI inh: Primary screen for inhibitors of IQ motif and Ca2+-dependent inactivation inhibitor domain binding in CACNA1D, Förster resonance energy transfer in living cells, … | hit rate 0.098% among 340,000 | HEK cells, CFP/YFP FRET ICDI-IQ, plate reader, 10 min; percent FRET-ratio fall versus neutral wells | inhibition, % at 12.3 µM | AID 743397;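 active = mean replicate inhibition of at least 30% and at least 1% of replicates passing that level; inconclusive = only one of the two criteria is met; inactive = neither criterion is met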
DENV2 CPE: DENV2-induced cell death inhibition; DENV2-infected cells, cytopathic effect rescue, plate reader; CPE inhibition, % at 9.99 µM; hit rate 1.7% among 350,000; AID 651640; in the data active = CPE inhibition above about 20%, passing the limit was not always enough; inconclusive = no clear call, values can overlap the other calls; tested in BHK-21 cells
PGC1a acetyl inh: modulators of PGC1a acetylation. U2OS PGC1a acetylation, AlphaScreen anti-acetyl-lysine; with virally co-expressed GCN5 acetyltransferase. inhibition, % at 15.6 µM. hit rate 0.17% among 350,000;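 active = every replicate shows inhibition of at least 40%; inconclusive = mean inhibition at least 40% but some replicate below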
Ecoli rRNA inh: inhibits bacterial ribosomal RNA function over humanized ribosomes; E. coli WT GFP vs humanized-ribosome RFP mutants, fluorescence, 24 h; stronger effect = lower value; DMSO median 0, no signal -100; GFP signal change (wild-type ribosome), % (no concentration beside the values); hit rate 1.6% among 350,000; AID 720706;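 active = significant combined selectivity score with lowered wild-type GFP, culture density cut under 30%, mutant RFP and density less affected; inactive = any of these conditions unmet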
Each line names hits and unclear results; the compound was inactive in the other large screens; ! = not confirmed by another sample. Sampled rows, rich in hits. Any-hit rate of the full collection: about 3.2%.

CCCC(=O)Nc1ccc2c(c1)OC[C@@H](C)N(CC1CCCC1)C[C@H](C)[C@H](OC)CN(C)C2=O	none (no result: CaV13 ICDI inh)
COCC#Cc1ccc(CC[C@H]2O[C@H]3CC[C@@H](CO)O[C@H]3C[C@@H]2n2cc(C3CC3)nn2)cc1	none (no result: GSIS activator, CaV13 ICDI inh, Ecoli rRNA inh)
C[C@H](CO)N1C[C@H](C)[C@H](CN(C)S(=O)(=O)c2cn(C)cn2)Oc2ccc(NS(=O)(=O)c3ccccc3)cc2CC1=O	none (no result: CaV13 ICDI inh)
C[C@H]1CN([C@@H](C)CO)C(=O)c2cccc(NC(=O)c3ccc(-c4nccs4)cc3)c2O[C@@H]1CN(C)Cc1ccc(-c2ccccc2)cc1	DENV2 CPE 75 (no result: CaV13 ICDI inh)
CCCCn1nc(NC(=O)c2cccs2)c2cc3cc(OC)ccc3nc21	CaV13 ICDI inh 54 (no result: ERAP1 HTS inh, GSIS activator, DENV2 CPE, Ecoli rRNA inh)
CC(C)N(C(=O)CSc1nnc(CSc2ncccn2)n1C)C(C)C	DENV2 CPE 33
CN(C)CCCN(C(=O)CCc1ccccc1)c1nc2c(F)cccc2s1	none (no result: ERAP1 HTS inh, DENV2 CPE, Ecoli rRNA inh)
C=CC[C@@H](CC(=O)N[C@H](CO)Cc1ccccc1)C(=O)N[C@@H](C)COC(=O)[C@@H](CC=C)Cc1ccc(F)cc1	DENV2 CPE 41 (no result: PGC1a acetyl inh)
O=C(NCC1CCN(C(=O)C(=O)c2cc3ccccc3o2)CC1)c1ccc2c(c1)OCCCO2	Ecoli rRNA inh -17 (no result: PGC1a acetyl inh)
CC1CC(C)CN(C(=O)C2CCCN(S(=O)(=O)c3cccc4nonc34)C2)C1 (stereo unspecified)	none (no result: ERAP1 HTS inh, GSIS activator, DENV2 CPE, Ecoli rRNA inh)
CCCCCCCCCCOC(=O)Cn1c(COc2cccc(C)c2)[n+](C)c2ccccc21	ERAP1 HTS inh 30.5, GSIS activator 171.4 (no result: PGC1a acetyl inh)
COc1ccc(CNC(=O)CCS(=O)(=O)c2ccc3c(c2)NC(=O)CS3)cc1	GSIS activator 144.6, DENV2 CPE 35.1
C[C@@H]1CN([C@H](C)CO)C(=O)c2cc(C#CC3CCCC3)cnc2O[C@@H]1CN(C)C(=O)C1CC1	none (no result: CaV13 ICDI inh)
O=C(O)/C=C/c1cnc[nH]1	PGC1a acetyl inh 106.0
Cc1noc(C)c1S(=O)(=O)Nc1ccc2c(c1)C(=O)N([C@H](C)CO)C[C@H](C)[C@@H](CN(C)C(=O)CCCN(C)C)OCCCC[C@H](C)O2	DENV2 CPE 79.0 (no result: ERAP1 HTS inh, CaV13 ICDI inh)
COCCCNC(=S)N1CCN(c2nc3ccccc3s2)CC1	Ecoli rRNA inh -30 (no result: PGC1a acetyl inh)
C[C@@H]1CCCCO[C@H](CN(C)S(C)(=O)=O)[C@@H](C)CN([C@H](C)CO)C(=O)c2cc(NC(=O)CCC(F)(F)F)ccc2O1	DENV2 CPE 115.9 (no result: CaV13 ICDI inh)
C[C@@H]1CN([C@H](C)CO)S(=O)(=O)c2ccc(C#Cc3ccccc3)cc2O[C@@H]1CN(C)C(=O)CN(C)C	DENV2 CPE 39.8!
Cn1ncc(Cl)c1C(=O)N1CCN(c2ccc(F)cc2)CC1	DENV2 CPE 50
Cc1c(C(=O)NCc2cccc(Cl)c2)sc(=O)n1Cc1cccc(F)c1	none (no result: ERAP1 HTS inh, PGC1a acetyl inh)
CSc1nc2c(c(=O)n1Cc1ccccc1)SC(C)C2 (stereo unspecified)	GSIS activator 45 (no result: ERAP1 HTS inh, CaV13 ICDI inh, DENV2 CPE, Ecoli rRNA inh)
CCCC(=O)Nc1ccc2c(c1)C(=O)N(C)C[C@@H](OC)[C@@H](C)CN(Cc1ccc(-c3ccccn3)cc1)[C@H](C)CO2	DENV2 CPE 27.4 (no result: CaV13 ICDI inh)
COc1ccc(S(=O)(=O)Nc2ccc3c(c2)C(=O)N([C@H](C)CO)C[C@@H](C)[C@H](CN(C)Cc2ccncc2)O3)cc1	DENV2 CPE inconclusive (no result: CaV13 ICDI inh)
C[C@@H]1CCCCO[C@H](CN(C)C(=O)CCCN(C)C)[C@@H](C)CN([C@@H](C)CO)C(=O)c2cc(NC(=O)CCC(F)(F)F)ccc2O1	none (no result: CaV13 ICDI inh)
Nc1nnc(CC(=O)N/N=C/c2ccccc2OCc2ccccc2F)s1	none (no result: ERAP1 HTS inh, PGC1a acetyl inh)
O=C(Nc1ccc(F)cc1)C1CC2CCC1C2 (stereo unspecified)	none
COc1ccc2nc3ccccc3nc2c1NC(=O)c1ccc(Br)cc1	none (no result: Ecoli rRNA inh)
COc1ccc([C@H]2CC=CC[C@H](C)Oc3ccccc3C(=O)N(C)[C@@H](C)C(=O)N2)c(OC)c1 (mixture of isomers)	none (no result: ERAP1 HTS inh, CaV13 ICDI inh, DENV2 CPE, PGC1a acetyl inh)
COc1ccc(NC(=O)CN(C)S(=O)(=O)c2cccs2)cc1	none (no result: ERAP1 HTS inh, CaV13 ICDI inh, DENV2 CPE, Ecoli rRNA inh)
O=C(Nc1ccc(Cl)c(Cl)c1)Nn1cnnc1	Ecoli rRNA inh -22
CNC[C@@H]1Oc2ccc(NC(=O)Cn3cnnn3)cc2C(=O)N([C@@H](C)CO)C[C@@H]1C	none (no result: CaV13 ICDI inh)
C[C@H]1CN([C@@H](C)CO)C(=O)CCCn2cc(nn2)CO[C@H]1CN(C)C(=O)Nc1ccnc(N2CCOCC2)c1	none (no result: CaV13 ICDI inh)
CNC[C@@H]1Oc2ncccc2C(=O)N(C)C[C@@H]1C	none (no result: ERAP1 HTS inh, CaV13 ICDI inh, DENV2 CPE, PGC1a acetyl inh)
COc1ccc2c(c1)CCc1c(C(=O)NCc3ccc(Cl)cc3)noc1-2	none (no result: ERAP1 HTS inh, CaV13 ICDI inh, DENV2 CPE, Ecoli rRNA inh)
COc1ccc(/C=C2\SC(=O)N(CC(=O)Nc3cccnc3)C2=O)cc1OC	DENV2 CPE 23
COCC(=O)N1[C@H](C#N)[C@H](c2ccccc2C2=CCCCC2)[C@@H]1CO	none (no result: ERAP1 HTS inh, CaV13 ICDI inh)
CCOc1ccc(-n2c(=S)sc3c(=O)[nH]c(SCC(=O)C(C)(C)C)nc32)cc1	Ecoli rRNA inh -28.9
COc1cc(C=C2CN(C)C(=O)C2=O)ccc1O	none
Cn1c(=O)c2cc(S(=O)(=O)NCCC(=O)NCc3ccccc3Cl)ccc2n(C)c1=O	PGC1a acetyl inh 46.6 (no result: ERAP1 HTS inh, DENV2 CPE, Ecoli rRNA inh)
Cc1[nH]c2ccccc2c1CC(=O)Nc1ccc(N(C)c2cccnc2)c(-c2ccc(F)c(F)c2)c1	DENV2 CPE 84 (no result: PGC1a acetyl inh)
CO[C@H]1CN(C)C(=O)c2cc(NC(=O)Nc3cc(F)ccc3F)ccc2OC[C@H](C)N(C(=O)c2cnccn2)C[C@H]1C	none (no result: CaV13 ICDI inh)
C=CCC[C@@H](Cc1ccc(F)cc1)C(=O)OCCNC(=O)[C@@H](CC=C)CC(=O)N[C@H](CO)Cc1ccccc1	DENV2 CPE 44
C[C@@H]1CCCCO[C@@H](CN(C)C(=O)Cc2ccccc2)[C@@H](C)CN([C@H](C)CO)C(=O)c2cc(NC(=O)Nc3ccccc3)ccc2O1	none (no result: CaV13 ICDI inh)
C[C@H](CO)N1C[C@H](C)[C@H](CN(C)S(=O)(=O)c2ccccc2)Oc2ncc(-c3ccc(F)cc3)cc2C1=O	none (no result: CaV13 ICDI inh)
O=C(CSc1nnc(-c2c[nH]c3ccccc23)o1)N1CCCCC1	Ecoli rRNA inh -32.5 (no result: PGC1a acetyl inh)
C[C@H](CO)N1C[C@H](C)[C@H](CN(C)Cc2ccccc2F)Oc2ncc(C#CCN(C)C)cc2C1=O	none (no result: CaV13 ICDI inh)
CC(=O)N1CCC(=NNc2nc3ccccc3[nH]2)CC1	Ecoli rRNA inh -18
O=[N+]([O-])c1cccc(NC(=S)N2CCc3ccccc3C2)c1	Ecoli rRNA inh -31 (no result: PGC1a acetyl inh)
COCC(=O)Nc1ccc2c(c1)C(=O)N(C)C[C@@H](OC)[C@H](C)CN(CCC(F)(F)F)[C@H](C)CO2	none (no result: CaV13 ICDI inh)
COc1ccccc1-c1ccc2n(c1=O)C[C@@H]1[C@@H](CO)[C@H](C(=O)O)N(C(=O)c3cccnc3)[C@H]21	none (no result: CaV13 ICDI inh, PGC1a acetyl inh)
